Only some compounds are listed: those with a hit (about 4.2% of all), similar ones and a draw of the others.
PfHsp90 yeast 2 – inhibits growth of yeast expressing Plasmodium falciparum Hsp90 | S. cerevisiae expressing PfHsp90, BacTiter-Glo ATP, 48 h; yeast lacking PDR1 and PDR3 efflux regulators | inhibition, % at 9.4 µM | hit rate 0.32% among 310,000 | AID 504621;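 active means every replicate shows inhibition above about 80%, whatever the replicate mean, limit read from the data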;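 further: 0% = DMSO neutral controls and 100% = 20 µM radicicol positive controls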
TIM10 inh – inhibits growth of TIM10 yeast strain | S. cerevisiae TIM10 strain growth, BacTiter-Glo luminescence, 24 h | inhibition, % at 10 µM | hit rate 1.4% among 330,000 | AID 463195;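 active means inhibition of 40% or more at the single tested concentration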;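 further: wild-type TIM10 isogenic control strain grown at permissive 25 °C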
NLRP3 yeast inh – NALP3 inhibition in yeast; Yeast reconstituted NLRP3/ASC/caspase-1, beta-gal luminescence, 24 h; inhibition, % at 10 µM; hit rate 0.39% among 330,000; AID 2825;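 active means inhibition of 50% or more; inactive means inhibition below 50%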;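 further: plate controls were induced DMSO wells for no effect and uninduced yeast grown without galactose for full effect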
tim10-1 inh – growth inhibitors of tim10-1 mutant yeast. S. cerevisiae tim10-1 ts strain growth, BacTiter-Glo, 24 h. hit rate 2.2% among 330,000. inhibition, % at 20 µM;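 active means inhibition of at least 40%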;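 further: mutant grown at 25 °C; 0% = DMSO wells with yeast and 100% = wells holding no yeast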
NALP1 yeast inh – blocks the NALP1 inflammasome reconstituted in yeast; S. cerevisiae NALP1/ASC/caspase-1 growth, X-gal OD620, 72 h; inhibition, % at 10 µM; hit rate 0.61% among 280,000; in the data active means inhibition mostly above about 24%, no sharp cut-off; inactive means mostly below about 32%
tim23-1 inh – growth inhibitors of tim23-1 mutant yeast; S. cerevisiae tim23-1 growth, BacTiter-Glo luminescence, 24 h; inhibition, % at 20 µM; hit rate 1.3% among 330,000; AID 463212;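 active means growth inhibition of the mutant yeast at or above 50%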;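 further: temperature-sensitive mutant grown at 25 °C; plate controls were DMSO-treated mutant yeast for no effect and medium wells lacking yeast for full effect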
tim10-1 confirm – confirmation of tim10-1 mutant yeast growth inhibitors; inhibition, % at 20 µM; S. cerevisiae tim10-1 ts strain growth, BacTiter-Glo, 24 h; hit rate 56% among 7,400; shares compounds with tim10-1 inh;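 active means inhibition of yeast growth at or above a set limit in either of two repeat tests at 20 µM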;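 further: tim10-1 mutant grown at permissive 25 °C to find synthetic lethal compounds; 0% = DMSO yeast wells and 100% = medium wells without yeast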
tim10 confirm – confirmation of TIM10 yeast growth inhibitors | AID 463215 | hit rate 63% among 4,600 | S. cerevisiae tim10 strain growth, BacTiter-Glo luminescence, 24 h | shares compounds with TIM10 inh | inhibition, % at 10 µM;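 active means inhibition of yeast growth at or above a set limit in either of two replicates at 10 µM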;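 further: this counterscreen used the strain with wild-type TIM10; 0% = yeast with DMSO and 100% = medium wells lacking yeast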
tim23-1 conf – tim23-1 yeast growth inhibition, confirmed | inhibition, % at 20 µM | shares compounds with tim23-1 inh | AID 463218 | hit rate 83% among 4,400 | S. cerevisiae tim23-1 growth, BacTiter-Glo luminescence, 24 h;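 active means inhibition above about 39% in either of two replicate wells at 20 µM, limit read from the data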;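 further: temperature-sensitive tim23-1 mutant grown at 25 °C; 0% = DMSO wells with yeast and 100% = medium wells without yeast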
An asterisk follows results filed as active; . = not tested or not shown.

SMILES	PfHsp90 yeast 2	TIM10 inh	NLRP3 yeast inh	tim10-1 inh	NALP1 yeast inh	tim23-1 inh	tim10-1 confirm	tim10 confirm	tim23-1 conf
Nc1ccccc1Oc1c(F)c(F)c(Oc2ccccc2N)c(F)c1F	18	12	-2	3	6	3	.	.	.
Cc1cc(C(=O)NCC(c2ccco2)N2CCCC2)c2ccccc2n1 (centres undefined)	1	9	18	14	.	16	.	.	.
O=C(NC12CC3CC(CC(C3)C1)C2)C12CC3CC(C1)CC(n1cnc(Cl)n1)(C3)C2	16	46*	5	65*	4	60*	53*	46*	50*
COc1ccc(Nc2nc(-c3cccs3)nc3ccccc23)cc1	-3	26	22	37	25	44	.	.	.
COc1ccc(Cn2c(-c3ccco3)nc3c(c(=O)c4ccccc4n3C)c2=O)cc1	3	14	4	19	.	21	.	.	.
CCNC(=S)NNC(=O)c1cc(-c2ccc(OC)cc2)nc2ccccc12	27	54*	6	82*	26	86*	74*	-30	78*
CCOC(=O)c1ccsc1NC(=O)CCS(=O)(=O)c1ccccc1	-15	43*	-2	54*	24	62*	42*	38*	51*
O=C(NC(=S)Nc1ccccc1N1CCCC1)c1ccccc1Br	-6	39	18	41*	-1	61*	8	.	43*
Nc1ccc2nn(-c3cc([N+](=O)[O-])ccc3O)nc2c1	-70	28	2	51*	18	58*	38*	.	53*
CCc1ccc(OC)c(-c2csc(N)n2)c1	.	5	23	16	15	5	.	.	.
O=C(NC(=S)NCCc1ccccc1)c1ccccc1	.	43*	7	45*	-13	55*	20	41*	48*
O=C(c1ccco1)N1CCN(S(=O)(=O)c2cccc([N+](=O)[O-])c2)CC1	-24	-9	1	1	-20	4	.	.	.
Cc1c(C(=O)OCC(=O)N(C)c2ccccc2)oc2ccccc12	-2	36	25	49*	6	56*	44*	.	60*
Fc1ccc(COc2ccccc2C(=S)N2CCCC2)cc1	18	9	9	27	17	35	.	.	.
Cc1snc(SCc2ccc(F)cc2)c1C#N	3	-21	38	1	13	9	.	.	.
CCCCOc1ccc(-c2cc(C(=O)NNC(=S)NCC)c3ccccc3n2)cc1	-36	47*	10	72*	-4	67*	70*	46*	74*
COc1cc(C(=O)OC(C)C(=O)NC2CCCCC2C)c([N+](=O)[O-])cc1OC (centres undefined)	.	4	-4	19	.	17	.	.	.
CC1CCN(S(=O)(=O)c2ccc(NC(=O)c3cccs3)cc2)CC1	-10	42*	19	42*	-12	54*	50*	53*	59*
CC[C@H](C)[C@H](NC(N)=O)C(=O)NCCc1ccc(OC)c(OC)c1	.	-8	-5	9	13	2	.	.	.
O=[N+]([O-])c1ccccc1S(=O)(=O)Nc1ccc(S(=O)(=O)Nc2nccs2)cc1	-1	51*	7	61*	-9	63*	63*	54*	56*
CN1CCN(c2ccc(NC(=O)c3ccc(C#N)cc3F)cc2Cl)CC1	.	8	6	8	5	-16	.	.	.
CC1CC(C)(C)N2C(=O)C(=C(C#N)C#N)c3cccc1c32 (centres undefined)	-2	54*	19	71*	.	70*	68*	43*	82*
COc1ccc(C(=O)Oc2cc(C)[nH]c(=O)c2[N+](=O)[O-])c(OC)c1	11	-1	1	1	13	7	.	.	.
CC(=O)Nc1nc2cc3c(cc2s1)OCCO3	-10	-1	6	28	15	17	.	.	.
CN(NC(=O)c1ccccc1F)c1ccc([N+](=O)[O-])cn1	12	-3	12	1	.	37	.	.	.
SMILES	PfHsp90 yeast 2	TIM10 inh	NLRP3 yeast inh	tim10-1 inh	NALP1 yeast inh	tim23-1 inh	tim10-1 confirm	tim10 confirm	tim23-1 conf
O=S1(=O)c2ccccc2N=NN1Cc1ccc(Cl)c(Cl)c1	.	14	6	28	15	-3	.	.	.
COc1ccc(CNc2ccc3c(c2)ncn3-c2ccccc2OC)cc1	-5	64*	46	53*	2	61*	27	62*	71*
CC(=O)/C=C/c1ccc2ccccc2n1	-3	59*	33	65*	8	71*	65*	60*	82*
CCC(C)n1ncn(-c2ccc(N3CCN(c4ccc(O)cc4)CC3)cc2)c1=O (centres undefined)	-8	12	14	13	10	12	.	.	.
O=C(NCC1CCCCC1)c1ccc([N+](=O)[O-])cc1	6	-1	24	8	16	18	.	.	.
Fc1ccc(Nc2nnc(C(F)(F)F)s2)cc1Cl	-19	56*	4	69*	-2	77*	84*	42*	85*
Cc1ccc(C)c2sc(N3CCN(C(=O)c4ccc([N+](=O)[O-])o4)CC3)nc12	.	-102	35	70*	.	73*	60*	.	7
O=C(Oc1ccccc1/C=C\C(=O)c1cc2ccccc2o1)c1ccccc1	14	50*	27	47*	28	50*	41*	31*	49*
COc1ccc(C(=O)/C(=C/c2cccs2)c2nc3ccccc3o2)cc1	-12	43*	23	49*	9	53*	42*	-15	54*
Cc1sc(NC(=O)c2ccccc2)c(C(c2ccc(Cl)cc2)N2CCN(CCO)CC2)c1C (centres undefined)	11	30	7	42*	17	52*	35*	.	42*
O=S(=O)(c1cccs1)N1CCN(c2ccnc3cc(Cl)ccc23)CC1	15	23	19	45*	-7	51*	35*	.	44*
CCOCCn1c(COc2ccc(C)cc2)nc2ccccc21	21	13	32	4	39	36	.	.	.
CCOC(=O)c1c(C)n(C)c2ccc(O)c(CN3CCN(C)CC3)c12	-29	-12	8	-16	-1	-18	.	.	.
N/C(=N\OC(=O)COc1ccccc1Cl)c1ccc(Cl)cc1	3	54*	34	70*	-34	60*	49*	43*	76*
